# Reference: PubChem BioAssay
# Active and inactive are the calls of the source.
# How the values were obtained:
# [1] = compounds binding Alexa647 anti-His antibody – biochemical, small-molecule microarray, 635 nm fluorescence, artefact control for SMM control protein annotation, primary screen (AID 1128); details: higher = more signal;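 also: score merges feature fluorescence with signal-to-noise for each printed compound spot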
# [2] = system: Human papillomavirus type 1a E7 protein (residues 1-88); assay: HPV1a E7 small-molecule binders, primary screen, biochemical, small-molecule microarray, residues 1-88, 635 nm (AID 1129); details: small-molecule microarray binding, fluorescence 635 nm; higher = more signal
# [3] = molecular target: Focal adhesion kinase 1 (Homo sapiens) (UniProt Q05397); assay: PTK2 protein binding on printed compound slides – biochemical, small-molecule microarray, 635/667 nm fluorescence, BSA, DTT, primary screen (AID 1130); details: 635 nm fluorescence, higher = more signal;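 also: composite of spot emission at 667 nm and signal to noise over triplicate slides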
# Chain of Focal adhesion kinase 1 (Homo sapiens) (Q05397 whole entry, looked up): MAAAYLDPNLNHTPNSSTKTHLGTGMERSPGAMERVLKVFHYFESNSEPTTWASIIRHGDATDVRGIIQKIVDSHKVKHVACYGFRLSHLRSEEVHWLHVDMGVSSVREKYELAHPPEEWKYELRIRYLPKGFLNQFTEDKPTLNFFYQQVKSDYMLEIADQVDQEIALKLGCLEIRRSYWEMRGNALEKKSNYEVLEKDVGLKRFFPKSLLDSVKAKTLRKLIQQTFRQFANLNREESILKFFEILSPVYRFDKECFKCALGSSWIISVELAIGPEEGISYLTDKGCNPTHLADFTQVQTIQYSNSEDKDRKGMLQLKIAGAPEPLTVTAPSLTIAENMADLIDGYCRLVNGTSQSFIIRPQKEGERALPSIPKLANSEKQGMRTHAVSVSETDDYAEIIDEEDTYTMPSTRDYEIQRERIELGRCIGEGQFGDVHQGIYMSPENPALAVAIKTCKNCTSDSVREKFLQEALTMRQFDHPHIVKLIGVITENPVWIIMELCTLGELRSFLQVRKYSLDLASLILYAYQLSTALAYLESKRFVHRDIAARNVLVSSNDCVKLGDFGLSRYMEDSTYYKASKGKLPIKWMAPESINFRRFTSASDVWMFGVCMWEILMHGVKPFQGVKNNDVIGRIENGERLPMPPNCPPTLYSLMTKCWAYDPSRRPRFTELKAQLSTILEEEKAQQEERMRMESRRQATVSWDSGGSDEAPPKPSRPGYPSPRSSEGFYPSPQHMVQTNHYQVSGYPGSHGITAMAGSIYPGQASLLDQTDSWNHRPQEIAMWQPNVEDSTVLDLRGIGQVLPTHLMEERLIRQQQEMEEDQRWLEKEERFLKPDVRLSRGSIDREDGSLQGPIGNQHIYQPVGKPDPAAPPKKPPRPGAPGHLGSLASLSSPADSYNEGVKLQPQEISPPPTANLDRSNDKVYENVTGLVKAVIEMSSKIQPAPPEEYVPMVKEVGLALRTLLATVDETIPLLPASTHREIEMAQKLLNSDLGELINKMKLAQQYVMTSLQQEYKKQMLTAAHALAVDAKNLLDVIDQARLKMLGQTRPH
# [4] = system: Fibrinogen (Alexa647-labelled); assay: Alexa647-fibrinogen binding to printed small molecules – biochemical, small-molecule microarray, 635/667 nm fluorescence, artefact control for SMM control-protein annotation, profiling panel (AID 1131); details: fibrinogen-A647 binding fluorescence, higher = more signal;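 also: z-score merges 667 nm fluorescence with per-spot signal-to-noise over triplicate slides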
# [5] = molecular target: Follistatin (Homo sapiens) (UniProt P19883); assay: FST protein binding to printed compounds – biochemical, small-molecule microarray, 635/667 nm fluorescence, primary screen (AID 1132); details: 635 nm fluorescence, higher = more signal
# Chain of Follistatin (Homo sapiens) (P19883 whole entry, looked up): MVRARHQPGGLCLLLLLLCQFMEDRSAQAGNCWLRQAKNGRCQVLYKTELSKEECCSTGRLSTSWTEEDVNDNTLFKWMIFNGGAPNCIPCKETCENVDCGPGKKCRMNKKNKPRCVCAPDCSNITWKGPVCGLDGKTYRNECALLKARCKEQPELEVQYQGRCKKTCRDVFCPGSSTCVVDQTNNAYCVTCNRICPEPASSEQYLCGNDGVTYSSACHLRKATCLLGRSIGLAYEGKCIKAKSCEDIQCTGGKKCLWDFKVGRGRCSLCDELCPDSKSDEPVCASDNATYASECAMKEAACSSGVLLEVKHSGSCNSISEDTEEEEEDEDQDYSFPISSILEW
# [6] = molecular target: Fibroblast growth factor 2 (Homo sapiens) (UniProt P09038); assay: basic fibroblast growth factor binding to printed compounds – biochemical, small-molecule microarray, 635/667 nm fluorescence, primary screen (AID 1133); details: FGF2, fluorescence 635/667, higher = more signal
# Chain of Fibroblast growth factor 2 (Homo sapiens) (P09038 whole entry, looked up): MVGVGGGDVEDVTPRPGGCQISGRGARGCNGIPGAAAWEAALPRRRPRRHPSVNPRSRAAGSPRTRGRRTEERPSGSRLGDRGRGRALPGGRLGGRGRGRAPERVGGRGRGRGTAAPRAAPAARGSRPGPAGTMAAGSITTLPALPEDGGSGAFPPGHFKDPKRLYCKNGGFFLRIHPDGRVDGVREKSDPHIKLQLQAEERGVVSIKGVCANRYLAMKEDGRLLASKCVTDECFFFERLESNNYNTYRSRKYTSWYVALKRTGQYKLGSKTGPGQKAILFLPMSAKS
# [7] = JC-1 mitochondrial potential readout, lung cancer cells – cell-based, A549, JC-1 fluorescence, basal, 24 h, 100 nL, profiling panel (AID 1138); details: higher = more signal;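 also: A549 lung adenocarcinoma cells under basal conditions with no added stimulus; test concentration not given here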
# Lefty1 = Lefty1 protein binding to printed compounds – biochemical, small-molecule microarray, 635/667 nm fluorescence, primary screen (AID 1139); details: fluorescence 635/667, higher = more signal
# [8] = system: wheat germ agglutinin (Triticum aestivum), Alexa647-labelled; assay: Alexa647-WGA lectin binding to printed small molecules – biochemical, small-molecule microarray, 635/667 nm fluorescence, artefact control for SMM control-protein annotation, profiling panel (AID 1140); details: WGA-A647 binding, 635 nm fluorescence, higher = more signal;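 also: score merges 667 nm feature emission with signal to noise over triplicate slides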
# [9] = molecular target: Luciferin 4-monooxygenase (Photinus pyralis) (UniProt P08659); assay: inhibition of purified Photinus pyralis luciferase – biochemical, luminescence, purified enzyme, 2006 set, primary screen (AID 1141); details: purified firefly luciferase, SteadyGlo luminescence, 30 min; higher = more signal, called active from +8 up or from −8 down;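 also: cell-free assay with purified firefly luciferase at 100 ng per well in PBS; test concentration not given here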
# Chain of Luciferin 4-monooxygenase (Photinus pyralis) (P08659 whole entry, looked up): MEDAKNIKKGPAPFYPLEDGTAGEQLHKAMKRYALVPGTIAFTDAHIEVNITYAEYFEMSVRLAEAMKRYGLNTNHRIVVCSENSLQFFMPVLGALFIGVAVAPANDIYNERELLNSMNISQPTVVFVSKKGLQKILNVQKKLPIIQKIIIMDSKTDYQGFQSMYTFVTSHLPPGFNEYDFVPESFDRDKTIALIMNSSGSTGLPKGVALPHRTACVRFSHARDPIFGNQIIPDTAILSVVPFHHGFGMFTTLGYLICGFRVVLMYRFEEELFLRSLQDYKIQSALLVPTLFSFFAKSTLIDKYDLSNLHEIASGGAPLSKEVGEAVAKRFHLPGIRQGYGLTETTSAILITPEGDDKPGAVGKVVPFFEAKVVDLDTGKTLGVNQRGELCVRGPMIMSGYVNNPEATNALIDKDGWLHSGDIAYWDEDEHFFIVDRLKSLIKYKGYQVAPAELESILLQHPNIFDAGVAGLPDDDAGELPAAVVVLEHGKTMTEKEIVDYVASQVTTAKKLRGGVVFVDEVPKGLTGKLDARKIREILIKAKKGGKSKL
Compound,composite z-score [1],composite z-score [2],composite z-score [3],composite z-score [4],composite z-score [5],composite z-score [6],z-score [7],composite z-score (Lefty1),composite z-score [8],z-score [9]
CCOC(=O)C1=CCN(S(=O)(=O)c2ccc(C)cc2)C1c1ccccc1 (stereo not given),0.843,1.2,0.656,0.609,0.467,0.835,0.942,0.0842,0.652,1.75 (inactive)
CC(C)C(CO)N1C(=O)[C@@H]2[C@H]3C(=O)OCC=C[C@H]3OC23C=CCN(C(C)(C)C)C(=O)[C@@H]13 (stereo not given in full),-0.54,-1.09,-0.513,-0.0751,0.277,-0.405,-1.76,0.503,-0.0676,-0.159 (inactive)
COC(=O)[C@@]1(Cc2ccc(F)cc2)[C@H]2c3cc(C(=O)N(C)C)n(Cc4c(CO)[nH]cc(C)c4=O)c3C[C@H]2CN1C(=O)c1ccccc1,0.394,0.453,0.0551,-0.466,-0.198,-0.197,0.932,-0.0191,0.406,0.593 (inactive)
CC=CC(O)C1C=CC2C(=O)NC(=O)C2N1Nc1ccccn1 (stereo not given),1.41,0.497,0.381,0.657,1.02,0.352,0.514,0.585,0.0489,-0.0429 (inactive)
[N-]=[N+]=NCc1ccccc1[C@@H]1OC(c2ccc(OCCCO)cc2)=N[C@]1(Cc1ccccc1N=[N+]=[N-])C(=O)NCCN1CCOCC1,1.37,1.25,0.535,0.983,1.39,0.893,2.23,0.54,0.445,-2.82 (inactive)
Cc1ccc(S[C@]2(C(=O)NC(C)C)CC(=O)N(Cc3ccccc3Cl)[C@@H]2c2ccc(CO)cc2)cc1,0.568,0.424,-0.092,0.54,-0.568,-1.27,-0.718,-1.56,0.762,-0.426 (inactive)
C=C(/C(=C/C[C@@H](OC(C)=O)c1ccc(OCCO)cc1)c1cc(C(=O)OC)ccc1OC)C(C)C,1.81,0.999,0.211,0.665,0.776,1.11,0.471,1.36,0.85,-0.6 (inactive)
COCCOC(=O)N1C(=O)[C@@]2(c3cc(C#Cc4ccc(OC)cc4)ccc31)[C@H](c1ccc(OCCO)cc1)N1[C@H](c3ccccc3)[C@H](c3ccccc3)OC(=O)[C@H]1[C@@H]2C(=O)Nc1nc2ccccc2s1,0.52,1.16,0.415,0.707,1.05,0.464,-2.05,0.676,0.609,-1.27 (inactive)
CC(C)[C@H]1NC(=O)[C@@]23C(=O)N[C@@H](Cc4ccccc4)C2[C@H](C)[C@@]2(C)O[C@H]2C3/C=C/CCC/C=C/CNC(=O)[C@H](Cc2ccccc2)NC1=O (stereo not given in full),0.123,0.369,0.205,-0.684,0.283,-0.0659,-0.69,1.03,-0.755,-0.388 (inactive)
COc1ccc(C#Cc2ccc3c(c2)[C@]2(C(=O)N3)[C@H](C(=O)Nc3nc4ccccc4s3)[C@H]3C(=O)O[C@H](c4ccccc4)[C@H](c4ccccc4)N3[C@@H]2c2ccccc2OCCO)cc1,0.395,1.1,0.446,0.969,1.16,0.0821,-1.98,0.262,0.371,-0.364 (inactive)
C=C(CCCC)C(=O)CC[C@@H](OC(=O)c1cccnc1)c1ccc(OCCO)cc1,0.0583,0.581,-0.471,-0.0496,1.47,1.56,0.335,1.57,0.363,-3.15 (inactive)
C=CCC(OC(C)=O)[C@@H]1[C@@H](N(Cc2ccc(-c3ccccc3)cc2)C(=O)c2ccc(C)cc2)c2cc(OCCCO)ccc2N1C(=O)Cc1ccc2ccccc2c1 (stereo not given in full),0.0102,-0.823,-0.0958,0.0701,0.37,-0.154,3.13,0.293,0.0607,-2.19 (inactive)
C=C[C@@H](C)[C@H](O)c1ccc(OCCO)cc1,0.0123,-0.535,-0.232,-1.82,-0.808,-0.994,0.41,-1.19,-0.858,-15.8 (active)
COc1ccc([Si](C)(C)[C@@H]2[C@@H](CC(=O)N3Cc4ccccc4C[C@H]3CO)O[C@]3(C(=O)N(c4ccccc4)c4ccccc43)[C@H]2C)cc1,2.39,0.957,0.983,0.813,1.36,1.46,0.277,1.04,1.53,0.348 (inactive)
CC(C)[C@H]1NC(=O)[C@@]23C(=O)N[C@@H](Cc4ccccc4)C2[C@H](C)[C@@]2(C)O[C@H]2C3/C=C/C/C=C\CNC(=O)[C@H](Cc2ccccc2)NC1=O (stereo not given in full),0.591,0.973,0.117,0.982,1.31,1.42,-0.182,1.57,0.489,-0.894 (inactive)
C=CCNC(=O)[C@H]1[C@@H]2C(=O)O[C@@H](c3ccccc3)[C@@H](c3ccccc3)N2[C@@H](c2ccc(O)cc2)[C@]12C(=O)N(C(=O)OCCOC)c1ccc(C#CCC(C(=O)OC)C(=O)OC)cc12,0.724,1.13,0.439,0.858,1.32,1.5,-1.74,0.836,0.856,0.315 (inactive)
NC(=O)[C@H]1[C@@H]2C(=O)O[C@@H](c3ccccc3)[C@@H](c3ccccc3)N2[C@@H](c2ccc(O)cc2)[C@]12C(=O)Nc1ccc(C#CC3=CCCCC3)cc12,2.5,1.2,0.985,0.587,0.959,-0.004,-1.96,0.542,0.548,-0.784 (inactive)
O=C(NCCN1CCOCC1)[C@@H]1c2ccccc2C(=O)N(Cc2ccccc2)[C@H]1c1ccc(CO)cc1,-0.87,-0.611,-0.668,0.143,0.321,-0.447,0.829,-0.665,-0.3,1.36 (inactive)
O=C1C2C=CC(C(O)c3ccc(I)cc3)N(Nc3ccccc3)C2C(=O)N1c1ccccc1 (stereo not given),1.45,1.19,0.83,0.907,0.862,0.0891,-0.0457,-0.358,1.44,-0.102 (inactive)
[N-]=[N+]=NC[C@H](Cc1ccccc1)NC(=O)c1ccccc1,0.568,-0.165,0.161,-0.0208,-0.487,-0.0599,1.21,-0.156,0.736,-0.53 (inactive)
CC(=O)N1CC(C(O)C2C=CC3C(=O)NC(=O)C3N2Nc2ccc(Cl)cc2Cl)c2ccccc21 (stereo not given),0.285,1.15,-0.416,0.439,0.772,-0.0113,0.125,-0.216,1.14,-1.4 (inactive)
C=CCNC(=O)[C@@H]1[C@H]2C(=O)O[C@H](c3ccccc3)[C@H](c3ccccc3)N2[C@H](c2ccc(O)cc2)[C@@]12C(=O)Nc1ccc(C#CCC(C(=O)OC)C(=O)OC)cc12,-0.414,1.2,0.267,0.0847,1.24,0.464,-1.22,0.147,0.0307,-0.108 (inactive)
CC(C)c1ccc(NN2C(C(O)Cc3ccccc3)C=CC3C(=O)N(c4ccccc4)C(=O)C32)cc1 (stereo not given),0.829,1.11,1.16,0.958,1.28,-0.0551,-1.24,0.441,0.797,-0.959 (inactive)
Cc1ccc(F)cc1S(=O)(=O)N[C@@H]1CCN(Cc2cccc3[nH]ccc23)C1,0.134,0.179,-0.271,-0.383,1.26,0.932,0.443,0.69,-0.227,-0.0287 (inactive)
Cc1ccc(C(C)CC(O)C2C=CC3C(=O)N(c4ccccc4)C(=O)C3N2Nc2ccc(C#N)cc2)o1 (stereo not given),1.21,1.24,0.175,1.03,1.24,0.37,0.289,0.0143,0.586,-0.993 (inactive)
